Source: PubChem BioAssay AID651744 (Broad Institute, 2012)
In all, about 5,600 compounds went through this assay and about 3,100 (55%) were called active. Inconclusive results (about 3%) are left out.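 Rule for the calls: active = mean loss of cell viability signal at or above a set limit, and enough replicates individually reaching it; inconclusive = meets only the mean limit or only the replicate share; inactive = meets neither condition.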 The set was probably picked from earlier hits. The list is a sample of the results.

assay: viability loss of mouse 3T3 cells – cell-based, cherry-pick, single point, set 2, cytotoxicity control, confirmation (AID 651744); conditions: NIH/3T3 viability, CellTiter-Glo ATP luminescence, 90 h; at 24.9 µM; hits give high values;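 note: 0% = median of neutral control wells and 100% = median of positive control wells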

Row | Structure (SMILES) | inhibition
1 | O=C(CN1CCOCC1)N1CCCCN2[C@H](CO)[C@H](c3ccc(-c4ccccc4)cc3)[C@@H]2C1 | 16.2% (inactive)
2 | CCCNC(=O)N(C)C[C@@H]1Oc2ncc(C#Cc3ccccc3F)cc2C(=O)N([C@@H](C)CO)C[C@H]1C | 41.6% (active)
3 | CC(C)C#Cc1ccc([C@H]2[C@H](CO)N3CCCCN(C(=O)NC(C)C)C[C@@H]23)cc1 | 50% (active)
4 | OC[C@@H]1[C@H](c2ccc(C#Cc3ccccc3)cc2)[C@@H]2CN(Cc3cncnc3)CCCCN12 | 104% (active)
5 | C[C@H]1CCCCO[C@@H](CN(C)S(=O)(=O)c2cccs2)[C@@H](C)CN([C@@H](C)CO)C(=O)c2cc(NS(=O)(=O)c3ccc(Cl)cc3)ccc2O1 | 11.8% (inactive)
6 | COc1ccc(CCN(C)C(=O)C2CCCN(Cc3ccc(OC)c(OC)c3)C2)cc1OC (stereo not given) | 2.44% (inactive)
7 | O=S(=O)(c1ccccc1)N1CC[C@@H]2[C@@H](CO)Nc3ccc(-c4ccccc4F)cc3[C@@H]21 | 23.8% (inactive)
8 | O=C(c1cccc(F)c1)N1CC[C@@H]2[C@@H](CO)Nc3ccc(C#Cc4cccc(F)c4)cc3[C@@H]21 | 105% (active)
9 | CO[C@H](CN(C)S(=O)(=O)c1ccc(Cl)cc1)[C@@H](C)CN(Cc1ccccc1Cl)[C@H](C)CO | 74% (active)
10 | COc1ccccc1C#Cc1ccc([C@H]2[C@H](CO)N3CCCCN(C(=O)C4CCC4)C[C@@H]23)cc1 | 105% (active)
11 | C[C@@H]1CCCCO[C@H](CN(C)C(=O)CCC(F)(F)F)[C@H](C)CN([C@H](C)CO)C(=O)c2cc(NS(C)(=O)=O)ccc2O1 | 4.09% (inactive)
12 | O=C(Nc1ccccc1)N1CCCCN2[C@H](CO)[C@@H](c3ccc(C#Cc4ccccn4)cc3)[C@H]2C1 | 9.74% (inactive)
13 | C[C@@H]1CCCCO[C@@H](CN(C)Cc2ccc(Cl)c(Cl)c2)[C@H](C)CN([C@H](C)CO)C(=O)c2cc(NC(=O)Nc3ccc(F)cc3)ccc2O1 | 1.24% (inactive)
14 | C[C@@H]1CCCCO[C@@H](CN(C)Cc2ccccc2)[C@H](C)CN([C@H](C)CO)C(=O)c2cc(NC(=O)Nc3cccc4ccccc34)ccc2O1 | 105% (active)
15 | C[C@H]1CN([C@@H](C)CO)S(=O)(=O)c2ccc(C#Cc3cccc(F)c3)cc2O[C@@H]1CN(C)S(=O)(=O)c1cn(C)cn1 | 77.2% (active)
16 | C[C@@H]1CN([C@@H](C)CO)S(=O)(=O)c2ccc(C#CCC3CCCC3)cc2O[C@H]1CN(C)C(=O)CC1CC1 | 104% (active)
17 | O=C(c1cccnc1)N1CCCCN2[C@@H](CO)[C@H](c3ccc(C#Cc4ccccc4)cc3)[C@@H]2C1 | 66.5% (active)
18 | CCCN(C)C[C@H]1Oc2cc(C#CC3CCCC3)ccc2S(=O)(=O)N([C@H](C)CO)C[C@@H]1C | 105% (active)
19 | CCCC#Cc1ccc2c(c1)O[C@H](CN(C)C(=O)CC)[C@@H](C)CN([C@H](C)CO)S2(=O)=O | 48.4% (active)
20 | C[C@@H]1CN([C@@H](C)CO)C(=O)c2cc(NC(=O)Nc3cccc4ccccc34)ccc2O[C@@H](C)CCCCO[C@H]1CN(C)Cc1ccccc1 | 104% (active)
21 | C[C@H]1CN([C@@H](C)CO)S(=O)(=O)c2ccc(C#CC3CCCC3)cc2O[C@@H]1CN(C)C(=O)c1cccc(F)c1 | 105% (active)
22 | N#C[C@H]1[C@@H](c2ccc(C3=CCCCC3)cc2)[C@@H](CO)N1C(=O)NC1CCCCC1 | 60.1% (active)

Row | Structure (SMILES) | inhibition
23 | C[C@@H]1CN([C@H](C)CO)S(=O)(=O)c2ccc(C#CC3CCCC3)cc2O[C@@H]1CN(C)Cc1cccnc1 | 104% (active)
24 | O=C(C[C@@H]1C[C@@H]2c3cc(NC(=O)c4ccc5c(c4)OCO5)ccc3O[C@@H]2[C@@H](CO)O1)NCc1ccc(Cl)cc1 | 14.5% (inactive)
25 | C[C@@H]1CCCCO[C@H](CN(C)C(=O)NC2CCCCC2)[C@H](C)CN([C@H](C)CO)C(=O)c2cc(NC(=O)Nc3ccc(F)cc3)ccc2O1 | 1.83% (inactive)
26 | C[C@@H]1CN([C@@H](C)CO)S(=O)(=O)c2ccc(C#Cc3ccc(F)cc3)cc2O[C@H]1CN(C)S(C)(=O)=O | 64.1% (active)
27 | C[C@H](CO)N1C[C@H](C)[C@@H](CN(C)Cc2ccc(-c3ccccc3)cc2)Oc2ccc(NC(=O)CCC(F)(F)F)cc2CC1=O | 105% (active)
28 | CN(C)CC#Cc1ccc([C@H]2[C@H]3CN(S(=O)(=O)c4ccccc4F)CCCCN3[C@H]2CO)cc1 | 18.4% (inactive)
29 | C[C@H](CO)N1C[C@H](C)[C@@H](CN(C)S(=O)(=O)c2ccccc2F)Oc2ncc(C#Cc3ccccc3F)cc2C1=O | 46.5% (active)
30 | O=S(=O)(Cc1ccccc1)N1CCCCN2[C@@H](CO)[C@H](c3ccc(-c4ccccc4)cc3)[C@@H]2C1 | 106% (active)
31 | O=C(c1cnccn1)N1CC[C@@H]2[C@H](CO)Nc3ccc(-c4cccc(F)c4)cc3[C@@H]21 | 42.7% (active)
32 | C[C@@H]1CN([C@H](C)CO)C(=O)Cc2cc(NC(=O)Cc3ccccc3)ccc2O[C@H]1CN(C)Cc1ccc(Oc2ccccc2)cc1 | 83.1% (active)
33 | COc1cccc(S(=O)(=O)N2C[C@@H](O)COC[C@@H]3O[C@H](CC(=O)Nc4ccccc4)CC[C@H]32)c1 | 26.4% (inactive)
34 | COc1ccc(NC(=O)N2CC[C@@H]3[C@@H](CO)N(C)c4ccc(-c5cccc(F)c5)cc4[C@@H]32)cc1 | 20.7% (inactive)
35 | C/C=C/c1ccc([C@H]2[C@@H](CNC(C)C)N(c3nc(CC)cs3)[C@H]2CO)cc1 | 103% (active)
36 | CC(C)CC#Cc1ccc2c(c1)O[C@H](CN(C)C(=O)C1CC1)[C@@H](C)CN([C@@H](C)CO)S2(=O)=O | 34.8% (active)
37 | COc1ccc(NC(=O)Nc2ccc3c(c2)C(=O)N([C@H](C)CO)C[C@H](C)[C@H](CN(C)S(=O)(=O)c2ccc(Cl)cc2)OCCCC[C@H](C)O3)cc1 | 3.56% (inactive)
38 | C[C@H]1CCCCO[C@H](CN(C)S(=O)(=O)c2ccc(Cl)cc2)[C@@H](C)CN([C@@H](C)CO)C(=O)c2cc(NC(=O)Nc3ccc4c(c3)OCO4)ccc2O1 | 7.66% (inactive)
39 | OC[C@@H]1Nc2ccc(-c3cccc(F)c3)cc2[C@H]2[C@@H]1CCN2Cc1ccncc1 | 43.3% (active)
40 | O=S(=O)(c1ccccc1)N1CC[C@@H]2[C@H]1c1cc(C#Cc3cccc(F)c3)ccc1N[C@@H]2CO | 72.4% (active)
41 | C[C@H](CO)N1C[C@H](C)[C@H](CN(C)S(=O)(=O)c2ccc(F)cc2)OCCCC[C@H](C)Oc2ccc(NS(=O)(=O)c3ccc(Cl)cc3)cc2C1=O | 18.4% (inactive)
42 | CCC(=O)N1CC[C@@H]2[C@@H](CO)N(C)c3ccc(-c4cccc(OC)c4)cc3[C@@H]21 | -5.88% (inactive)
43 | COc1ccc(CN(C)C[C@H]2OCCCC[C@H](C)Oc3ccc(NC(=O)Nc4ccc5c(c4)OCO5)cc3C(=O)N([C@H](C)CO)C[C@@H]2C)cc1 | 103% (active)
44 | COc1ccc(NC(=O)N(C)C[C@H]2OCCCC[C@H](C)Oc3ccc(NC(=O)Nc4ccc(C(F)(F)F)cc4)cc3C(=O)N([C@@H](C)CO)C[C@@H]2C)cc1 | 20.7% (inactive)

Row | Structure (SMILES) | inhibition
45 | CN1c2ccc(-c3ccccc3)cc2[C@@H]2[C@@H](CCN2C(=O)c2ccncc2)[C@@H]1CO | 18.7% (inactive)
46 | CC(=O)N(C)C[C@H]1Oc2cc(C#CCN(C)C)ccc2S(=O)(=O)N([C@@H](C)CO)C[C@@H]1C | 16.1% (inactive)
47 | C[C@@H]1CN([C@@H](C)CO)C(=O)c2cc(C#CC3CCCCC3)cnc2O[C@H]1CN(C)S(=O)(=O)c1ccccc1 | 106% (active)
48 | C[C@H](CO)N1C[C@H](C)[C@@H](CN(C)S(=O)(=O)c2ccc(F)cc2)Oc2cc(C3=CCCC3)ccc2S1(=O)=O | 45.4% (active)
49 | C[C@@H]1CCCCO[C@@H](CN(C)Cc2ccc3c(c2)OCO3)[C@@H](C)CN([C@@H](C)CO)C(=O)c2cc(NC(=O)Nc3ccccc3)ccc2O1 | 16% (inactive)
50 | C[C@@H]1CCCCO[C@@H](CN(C)C(=O)Nc2ccc(F)cc2)[C@H](C)CN([C@H](C)CO)C(=O)c2cc(NC(=O)Nc3cccc4ccccc34)ccc2O1 | -7.66% (inactive)
51 | O=C(c1ccccn1)N1CC[C@@H]2[C@H]1c1cc(-c3ccccc3)ccc1N[C@@H]2CO | 7.5% (inactive)
52 | Cc1noc(C)c1S(=O)(=O)Nc1ccc2c(c1)C(=O)N([C@@H](C)CO)C[C@@H](C)[C@H](CN(C)S(=O)(=O)c1ccc(Cl)cc1)OCCCC[C@H](C)O2 | -2.59% (inactive)
53 | C[C@@H]1CN([C@H](C)CO)S(=O)(=O)c2ccc(-c3cccc(C#N)c3)cc2O[C@@H]1CN(C)C(=O)Nc1ccccc1F | 77.8% (active)
54 | O=C(Cc1ccccc1)N1CC[C@H]2[C@H](CO)Nc3ccc(-c4ccccc4F)cc3[C@H]21 | 48.1% (active)
55 | O=S(=O)(Cc1ccccc1)N1CCCCN2[C@@H](CO)[C@H](c3ccc(-c4cccnc4)cc3)[C@@H]2C1 | -12.4% (inactive)
56 | COc1ccccc1C#Cc1ccc([C@@H]2[C@H](CO)N3CCCCN(C(=O)C4CCCC4)C[C@@H]23)cc1 | 103% (active)
57 | O=C(c1ccc(F)cc1)N1CCCCN2[C@H](C1)[C@@H](c1ccc(C#CC3(O)CCCC3)cc1)[C@@H]2CO | 18% (inactive)
58 | Cc1cccc(-c2ccc([C@H]3[C@@H](CO)N4CCCCN(Cc5cncnc5)C[C@H]34)cc2)c1 | 102% (active)
59 | O=S(=O)(Cc1ccccc1)N1CCCCN2[C@@H](CO)[C@@H](c3ccc(-c4ccc(F)cc4)cc3)[C@@H]2C1 | 105% (active)
60 | C[C@H](CO)N1C[C@H](C)[C@@H](CN(C)Cc2ccncc2)Oc2cc(Br)ccc2S1(=O)=O | 51.2% (active)
61 | C[C@@H]1CN([C@@H](C)CO)S(=O)(=O)c2ccc(C#Cc3ccccc3)cc2O[C@@H]1CN(C)C(=O)Nc1ccccc1 | 49.1% (active)
62 | COCC(=O)N1[C@H](CO)[C@@H](c2ccc(C#Cc3ccccc3F)cc2)[C@@H]1C#N | 19.1% (inactive)
63 | CCN(C[C@H]1[C@H](c2ccccc2)[C@H](CO)N1C(=O)C1CC1)C(=O)NC1CCCC1 | 4.07% (inactive)
64 | CS(=O)(=O)N1[C@@H](C#N)[C@H](c2ccc(C#CC3CCCCC3)cc2)[C@@H]1CO | 75.2% (active)
65 | O=C(Nc1ccc(-c2ccccc2)cc1)[C@H]1[C@H](CO)[C@H]2Cn3c(cccc3=O)[C@H]2N1CC1CC1 | 59.4% (active)
